Screens from PubChem.
The list is not random: actives were taken first. Their share in the collection is about 7.6%.
KCNH2 WT inh: inhibitors of human wildtype KCNH2 potassium channel. U2OS, BacMam KCNH2, thallium flux FluxOr; active compounds read low. AID 720551. 340,000 tested, 0.37% active. activity change, % at 1.84 µM. Q12809;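 active means maximum activity change below -70%; inconclusive means maximum activity change between -70% and -50%; inactive means maximum activity change above -50%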
Target sequence (Q12809 whole entry, looked up): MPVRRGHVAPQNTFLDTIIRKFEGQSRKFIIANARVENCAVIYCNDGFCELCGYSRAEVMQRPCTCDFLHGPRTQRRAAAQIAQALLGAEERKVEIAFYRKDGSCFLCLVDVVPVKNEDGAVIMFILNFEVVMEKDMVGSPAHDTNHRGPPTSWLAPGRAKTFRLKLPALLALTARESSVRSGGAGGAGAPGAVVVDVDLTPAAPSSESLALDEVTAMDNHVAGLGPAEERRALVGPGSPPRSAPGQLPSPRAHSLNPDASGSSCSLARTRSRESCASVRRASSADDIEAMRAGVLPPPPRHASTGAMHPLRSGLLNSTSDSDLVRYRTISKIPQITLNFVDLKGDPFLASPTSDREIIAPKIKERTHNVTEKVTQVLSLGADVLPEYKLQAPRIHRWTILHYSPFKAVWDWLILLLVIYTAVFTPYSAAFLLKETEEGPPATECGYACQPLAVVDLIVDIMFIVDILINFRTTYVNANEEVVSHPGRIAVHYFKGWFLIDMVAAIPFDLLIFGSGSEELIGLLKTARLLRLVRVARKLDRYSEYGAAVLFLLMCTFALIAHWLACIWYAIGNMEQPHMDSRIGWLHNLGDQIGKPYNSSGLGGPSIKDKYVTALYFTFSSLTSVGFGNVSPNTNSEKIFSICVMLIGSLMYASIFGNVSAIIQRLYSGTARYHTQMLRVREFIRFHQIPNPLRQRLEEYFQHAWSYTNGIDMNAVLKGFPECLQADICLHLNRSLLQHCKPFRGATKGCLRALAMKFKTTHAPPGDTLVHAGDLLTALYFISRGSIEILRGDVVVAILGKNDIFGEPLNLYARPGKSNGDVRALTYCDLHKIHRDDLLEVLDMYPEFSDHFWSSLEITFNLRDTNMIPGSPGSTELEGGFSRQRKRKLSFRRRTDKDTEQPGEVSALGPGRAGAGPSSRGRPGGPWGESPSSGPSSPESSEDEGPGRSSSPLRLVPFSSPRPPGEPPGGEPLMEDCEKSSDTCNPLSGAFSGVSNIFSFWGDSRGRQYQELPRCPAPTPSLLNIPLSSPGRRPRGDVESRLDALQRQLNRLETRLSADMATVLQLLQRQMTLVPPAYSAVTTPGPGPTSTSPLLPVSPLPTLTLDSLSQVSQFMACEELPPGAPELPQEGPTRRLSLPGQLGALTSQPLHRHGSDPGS
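U2OS cells transduced with wild-type KCNH2 virus are loaded with FluxOr dye for 45 min, and thallium flux is measured in kinetic reads before and after stimulation buffer. Rate constants are normalized to DMSO controls.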
KB-3-1 cytotox: KB-3-1 parental cell cytotoxicity | KB-3-1 viability, CellTiter-Glo ATP luminescence, 72 h | Potency, µM (highest dose often 46.1 µM), hits mostly cytotoxic | 400,000 tested, 1.4% active; further: nearly all actives have a fitted effect of over 60% in size
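Viability of parental KB-3-1 cells, measured by CellTiter-Glo luminescence, followed a 72 h incubation at 37 °C with pinned compounds in phenol-red-free DMEM containing 10% FBS.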
KCNH2 3.1 block: blocks the human KCNH2 3.1 channel isoform. U2OS KCNH2 3.1, thallium flux FluxOr; active compounds read low. AID 720553. activity change, % (tested at about 1.8 µM). 340,000 tested, 0.95% active;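 active means maximum activity change below -70%; inconclusive means maximum activity change from -70% to -50%; inactive means maximum activity change above -50%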;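 further: thallium influx rate constant from kinetic fluorescence after stimulation buffer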
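We transduce U2OS cells with the mutant 3.1 virus, culture them overnight, load FluxOr with Red40 quencher for 45 min, then add stimulation buffer and read kinetically for 2 min to derive a normalized rate constant.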
SW480 rereplic: induces DNA re-replication in SW480 colon adenocarcinoma cells; AID 624297; SW480 DNA re-replication, Hoechst DNA content imaging, 48 h; Potency, µM (titrated, usually from 46.1 µM), actives largely listed as activators; 340,000 tested, 1.8% active; further: nearly all actives have a fitted effect of over 55% in size
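Per well, 250 cells were exposed to pinned compound for 48 hr. Nuclear DNA was visualised with Hoechst (40 min, 37 C) and total object intensity recorded by fluorescence scanning.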
MCF10A rereplic: DNA re-replication induction in MCF 10a cells | MCF 10A DNA re-replication, Hoechst nuclear intensity, 48 h | AID 624296 | Potency, µM (series often up to 46.1 µM), most hits filed as activators | 350,000 tested, 2.9% active; further: nearly all actives have a fitted effect of over 50% in size
KB-V1 cytotox: kills drug-selected multidrug resistant KB-V1 cells; Potency, µM (titrated, usually from 46.1 µM), usual class: cytotoxic; KB-V1 MDR cells viability, CellTiter-Glo, 72 h; 400,000 tested, 3.4% active; further: nearly all actives have a fitted effect of over 60% in size
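qHTS viability screen in drug-selected KB-V1 MDR cells: 72 h compound treatment at 37 degrees C, ATP luminescence end point.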
Large screens that a line does not name were inactive. Unless noted, the call rests on the fitted dose curve; in most records, active means well fitted curve in the direction sought with a large enough effect; inconclusive means small, poorly fitted or top-dose-only effect, or another doubt; inactive means no such curve, though single readings can be large; an effect the other way counts as inactive or inconclusive.

O=C(CC1N=C2c3ccccc3N=C(SCc3ccc(Cl)cc3)N2C1=O)NCCc1ccccc1 (stereo not given)	KB-3-1 cytotox inconclusive (no result: KCNH2 WT inh, KCNH2 3.1 block, SW480 rereplic, MCF10A rereplic)
CCC1CCCCN1CCCNC(=O)c1ccc2c(c1)N(Cc1ccc(Cl)cc1)C(=O)c1ccccc1S2(=O)=O (stereo not given)	none (no result: KCNH2 WT inh, KCNH2 3.1 block, SW480 rereplic, MCF10A rereplic)
CCCc1c(NC(=O)Nc2ccc(F)cc2)cnn1-c1ccc(Cl)cc1	KB-3-1 cytotox 9.2µM, SW480 rereplic inconclusive, MCF10A rereplic inconclusive, KB-V1 cytotox inconclusive
O=C(Nc1ccc(N2CCOCC2)c(S(=O)(=O)Nc2ccccc2Cl)c1)c1ccc(F)cc1	KB-3-1 cytotox inconclusive, MCF10A rereplic inconclusive, KB-V1 cytotox inconclusive
O=C1CC2(CCN(S(=O)(=O)c3ccccc3F)CC2)Oc2ccccc21	KB-V1 cytotox inconclusive
C/C(N)=C(/C#N)C(=O)CSc1nnc(-c2ccc3c(c2)OCO3)o1	SW480 rereplic 12µM
C=CCN(CC=C)C(=O)COn1nnc2ccc(S(=O)(=O)N3CCOCC3)cc21	KB-V1 cytotox inconclusive
CCN(C(=O)c1cc(Cl)ccc1Cl)C1CCS(=O)(=O)C1 (stereo not given)	KB-V1 cytotox 18µM
O=C(Nc1ccccc1Cl)c1ccc(Cl)cc1Cl	KCNH2 3.1 block -72
COc1ccc(N2CCN(Cc3nc4ccccc4n3C)CC2)cc1	KB-V1 cytotox inconclusive
Cn1c(SCC(=O)Nc2nc(C(C)(C)C)cs2)nnc1C1CC1	MCF10A rereplic 6.5µM
Cc1cc(NC(=O)CSc2nc(-c3ccccc3Cl)nc3c2c(=O)n(C)c(=O)n3C)no1	none
C/C(=N\NC(=O)c1ccccc1)c1ccc(N2CCOCC2)cc1	none
O=C(NCc1ccc(F)cc1)C1CCCN1S(=O)(=O)c1cccc2nsnc12 (stereo not given)	KCNH2 WT inh -251
CC(C)CCn1cnc2c1c(=O)[nH]c(=O)n2Cc1ccccc1	none
COc1ccc(OC)c(NC(=O)COC(=O)CCCN=C2NS(=O)(=O)c3ccccc32)c1	none
CC(C)CN(C(=O)CN(C)S(=O)(=O)c1ccc(Cl)cc1)C1CCS(=O)(=O)C1 (stereo not given)	none
CC(C(=O)Nc1cccc([N+](=O)[O-])c1)N1CCN(C/C=C/c2ccccc2)CC1 (stereo not given)	KCNH2 3.1 block -85.3, KB-V1 cytotox 3.66µM
Cc1cc(C)nc(SCNC(=O)c2ccccc2)n1	SW480 rereplic 5.8µM, MCF10A rereplic inconclusive
Cc1ccc(S(=O)(=O)N(C)CC(=O)N(CC(C)C)C2CCS(=O)(=O)C2)cc1 (stereo not given)	SW480 rereplic 4.1µM
CC(=O)c1ccc(NC(=O)CSc2nc(C3CC3)nc3ccccc23)cc1	MCF10A rereplic inconclusive
Cc1ccccc1NS(=O)(=O)c1ccc(C(=O)N2CCCC2)cc1	KB-V1 cytotox 21µM
O=C(CCC(=O)Nc1ccc(F)cc1)N/N=C/c1cc([N+](=O)[O-])ccc1O	SW480 rereplic inconclusive
C[n+]1cnc(-c2ccccc2)cc1-c1ccccc1	none
CCCCCC(=O)Nc1ccc(S(=O)(=O)Nc2nccc(C)n2)cc1	none
CN(Cc1nc2ccccc2c(=O)[nH]1)C(=O)COc1ccccc1Cc1ccccc1	MCF10A rereplic 21µM
Cn1c(=O)c2c(nc(NCCCCO)n2Cc2ccccc2Cl)n(C)c1=O	none (no result: KCNH2 WT inh, KCNH2 3.1 block, SW480 rereplic, MCF10A rereplic)
COc1cc(NC(=O)Nc2ccc3c(c2)OCO3)cc(OC)c1OC	SW480 rereplic inconclusive
COc1cc(C(=O)Nc2ccccc2OCc2cc(=O)n3c(C)csc3n2)cc(OC)c1OC	none (no result: KCNH2 WT inh, KCNH2 3.1 block, SW480 rereplic, MCF10A rereplic)
COCCNC(=S)N1CCC(C(=O)c2ccc3c(c2)OCCO3)CC1	none
Cc1ccc(C)c(Nc2nnc(-c3ccc(C)c(S(=O)(=O)N4CCN(C)CC4)c3)c3ccccc23)c1	none (no result: KCNH2 WT inh, KCNH2 3.1 block, SW480 rereplic, MCF10A rereplic)
COc1ccc(-c2ccc3c(N)c(C(=O)Nc4ccc(C)cc4C)sc3n2)cc1OC	none (no result: KCNH2 WT inh, KCNH2 3.1 block, SW480 rereplic, MCF10A rereplic)
COc1cccc(-c2ccc(C#N)c(OC(=O)c3c(Cl)cccc3Cl)n2)c1	KB-V1 cytotox 16.4µM
Cc1csc(Nc2ccccc2C(F)(F)F)n1	none
O=C(CN1CCN(CCC(=O)Nc2ccccc2F)CC1)Nc1ccc(Cl)cc1	KCNH2 WT inh -102.1, KCNH2 3.1 block -107.7, KB-V1 cytotox 4.61µM
CC(=N/O)/C(C)=N\NC(=O)c1ccccn1	none
c1ccc2c(c1)ncn2CCCOc1ccc2c(c1)CCC2	KB-3-1 cytotox inconclusive, MCF10A rereplic inconclusive, KB-V1 cytotox 12µM
Cc1cc(C)nc(N2CCCC(C(=O)NCc3ccccc3)C2)n1 (stereo not given)	none
Cn1cnnc1SCC(=O)Nc1sc2c(c1C(N)=O)CCC2	KCNH2 WT inh -284.2, SW480 rereplic inconclusive
Clc1ccc(C2=NN(c3ccccc3)C(c3ccco3)C2)cc1 (stereo not given)	KCNH2 WT inh inconclusive, SW480 rereplic 3.7µM, MCF10A rereplic 0.73µM
COc1ccc2oc(=O)c(-c3nnc(NCc4ccco4)s3)cc2c1	KB-3-1 cytotox inconclusive, SW480 rereplic 8.9µM, MCF10A rereplic 7.3µM, KB-V1 cytotox inconclusive
CCn1nc(NC(=O)CC(C)C)c2cc3cccc(C)c3nc21	SW480 rereplic 20.6µM, MCF10A rereplic 9.2µM
COc1ccc(Nc2oc(-c3ccc(Cl)cc3)nc2C#N)cc1	KB-3-1 cytotox 4.6µM, SW480 rereplic inconclusive, MCF10A rereplic 16µM, KB-V1 cytotox inconclusive
CC1CCCN(C(=O)C2CCN(C(=O)Nc3ccccc3)CC2)C1 (stereo not given)	none
Nc1cccc2nsnc12	MCF10A rereplic inconclusive
CCOC(=O)c1ccc(N2C(=O)c3n[nH]c(-c4cccs4)c3C2c2cccc(OC)c2)cc1 (stereo not given)	KB-3-1 cytotox inconclusive (no result: KCNH2 WT inh, KCNH2 3.1 block, SW480 rereplic, MCF10A rereplic)
COc1ccc(/C=C2\CCc3ccccc3C2=O)cc1O	KB-3-1 cytotox 3.66µM, SW480 rereplic 0.517µM, MCF10A rereplic inconclusive, KB-V1 cytotox 5.17µM
CCOc1ccc(C(=O)/C=C/c2cn(CN3CCN(C)CC3)c3ccccc23)cc1	SW480 rereplic inconclusive, MCF10A rereplic 10µM
N#Cc1c2ccc(OCC(N)=O)cc2n2ccccc12	KB-3-1 cytotox inconclusive
Cc1c(Cl)sn(-c2ccc(Cl)cc2)c1=O	KB-3-1 cytotox 16µM, SW480 rereplic 1.8µM, MCF10A rereplic 3.3µM, KB-V1 cytotox inconclusive
CCOC(=O)C1=C(C)NC2=C(C(=O)CCC2)C1c1cccs1 (stereo not given)	none
COc1ccc2nc(N=Nc3ccc(O)c4ccccc34)sc2c1	KB-3-1 cytotox inconclusive, SW480 rereplic inconclusive, MCF10A rereplic 8.2µM, KB-V1 cytotox inconclusive
COc1ccc(C(C)(C)C)cc1NC(=O)c1[nH]c(C)c(C(C)=O)c1C	KB-3-1 cytotox inconclusive, SW480 rereplic inconclusive, MCF10A rereplic 18µM, KB-V1 cytotox inconclusive
